Assays:
Settings in all cases: mESC; 2uM; 72 h treatment, harvest day 5
[1] = compound: CO[C@H]1/C=C/O[C@@]2(C)Oc3c(C)c(O)c4c(O)c(c(/C=N/N5CCN(C6CCCC6)CC5)c(O)c4c3C2=O)NC(=O)/C(C)=C\C=C\[C@H](C)[C@H](O)[C@@H](C)[C@@H](O)[C@@H](C)[C@H](OC(C)=O)[C@@H]1C [Rifapentine]; test: fraction of microhomology deletions among edited reads; higher = more MH deletions
[2] = compound: COc1ccccc1-c1cc(Nc2cccc(CS(N)(=O)=O)c2)ncn1; test: as above
[3] = compound: C[C@@H]1CN(CC(=O)Nc2ccc3c(c2)Cc2cccc(-c4cc(=O)cc(N5CCOCC5)o4)c2S3)C[C@H](C)O1; test: as above
[4] = compound: Cc1cc(C)nc(SCC(=O)Nc2ncc(Cc3cccc4ccccc34)s2)n1; test: as above
[5] = compound: Cc1cccc(CC(=O)N2CCc3c2ccc(-c2cn(C)c4ncnc(N)c24)c3F)n1; test: as above
[6] = compound: NC(=O)c1ccc2nc(-c3ccc(Oc4ccc(Cl)cc4)cc3)[nH]c2c1 [Chk 2 inhibitor II (BML-277)]; test: as above
[7] = compound: Nc1cc(F)ccc1NC(=O)c1ccc(CNC(=O)/C=C/c2cccnc2)cc1 [Tucidinostat (Chidamide)]; test: as above
[8] = compound: Nc1nc2[nH]cc(CCc3ccc(C(=O)N[C@@H](CCC(=O)O)C(=O)O)cc3)c2c(=O)[nH]1 [Pemetrexed]; test: as above
[9] = compound: Nc1ncnc2c1c(-c1cnc3[nH]ccc3c1)nn2C1CCCC1; test: as above
[10] = compound: O=C(c1cccc(Cl)c1F)N1CCN(Cc2cccc(Nc3nccs3)n2)CC1; test: as above
[11] = compound: O=C1Cc2c([nH]c3ccc(Br)cc23)-c2ccccc2N1 [Kenpaullone]; test: as above
[12] = compound: O=c1c(-c2ccc(O)cc2)coc2cc(O)cc(O)c12 [Genistein]; test: as above
[13] = compound: O=c1cc(N2CCOCC2)oc2c(-c3ccc4c(c3)OCCO4)csc12; test: as above
[14] = compound: S=c1[nH]cnc2nc[nH]c12 [Mercaptopurine (6-MP)]; test: as above
[15] = compound: S=c1nc[nH]c2nc[nH]c12 [6-Mercaptopurine (6-MP) Monohydrate]; test: as above
[16] = compound: CC(=O)O/N=C1\C(=O)N(Cc2cc(Cl)ccc2Cl)c2ccc(Cl)cc21; test: fraction of 1-bp insertions among edited reads; higher = more 1-bp insertion outcomes
[17] = compound: CC(C)(C#N)c1ccc(N2C(=O)OCc3cnc4ccc(-c5cnc6ccccc6c5)cc4c32)cc1; test: as above
[18] = compound: CCCCOc1c(C(=O)c2c(F)cc(C)cc2F)c[nH]c2nncc1-2; test: as above
[19] = compound: CCN1CCN(CC(=O)Nc2ccc(-c3cccc4c(=O)cc(N5CCOCC5)oc34)c3sc4ccccc4c23)CC1; test: as above
[20] = compound: CCc1c2c(nc3ccc(OC(=O)N4CCC(N5CCCCC5)CC4)cc13)-c1cc3c(c(=O)n1C2)COC(=O)[C@]3(O)CC [Irinotecan HCl Trihydrate]; test: as above

Target | fraction of microhomology deletions among edited reads [1] | fraction of microhomology deletions among edited reads [2] | fraction of microhomology deletions among edited reads [3] | fraction of microhomology deletions among edited reads [4] | fraction of microhomology deletions among edited reads [5] | fraction of microhomology deletions among edited reads [6] | fraction of microhomology deletions among edited reads [7] | fraction of microhomology deletions among edited reads [8] | fraction of microhomology deletions among edited reads [9] | fraction of microhomology deletions among edited reads [10] | fraction of microhomology deletions among edited reads [11] | fraction of microhomology deletions among edited reads [12] | fraction of microhomology deletions among edited reads [13] | fraction of microhomology deletions among edited reads [14] | fraction of microhomology deletions among edited reads [15] | fraction of 1-bp insertions among edited reads [16] | fraction of 1-bp insertions among edited reads [17] | fraction of 1-bp insertions among edited reads [18] | fraction of 1-bp insertions among edited reads [19] | fraction of 1-bp insertions among edited reads [20]
17.0 (DMSO control at this site: 1-bp insertion 0.112, MH deletion 0.348, edited 0.058) CCATAGCGCGATAAATATGACGGCTCATCCTGTATGACGGCTCATCCTGTATCAACTGTCC | 0.43 | 0.378 | 0.243 | 0.444 | 0.409 | 0.35 | 0.38 | 0.474 | 0.39 | 0.409 | 0.377 | 0.409 | 0.342 | 0.422 | 0.393 | 0.12 | 0.143 | 0.145 | 0.0756 | 0.161
25.0 (DMSO control at this site: 1-bp insertion 0.017, MH deletion 0.774, edited 0.143) GGGCCTGAATGGTGTGGACATCTACTCGCTGGTGAGCTGGTGACTGAAAACATTCAGTGGC | 0.792 | 0.747 | 0.648 | 0.772 | 0.759 | 0.767 | 0.723 | 0.744 | 0.784 | 0.769 | 0.739 | 0.773 | 0.772 | 0.71 | 0.694 | 0.0158 | 0.0262 | 0.017 | 0.0169 | 0.0204
1.0 (DMSO control at this site: 1-bp insertion 0.521, MH deletion 0.323, edited 0.141) GTGTCACAGTGCACGAGTGACGGGATAATGTGCTGACAGGTAATTGATAGGCTTCCAACTT | 0.256 | 0.224 | 0.0962 | 0.248 | 0.227 | 0.243 | 0.215 | 0.342 | 0.163 | 0.209 | 0.197 | 0.286 | 0.276 | 0.227 | 0.218 | 0.514 | 0.557 | 0.595 | 0.243 | 0.586
46.0 TTAAGAGCAATGTTCACGCAACTTGAAATTATATCTGTGGTCTTCAAATTGTCTTTTGTCA | 0.417 | – | – | – | – | – | 0.327 | 0.431 | 0.497 | – | – | 0.375 | – | – | 0.33 | – | 0.09 | 0.208 | – | –
38.0 (DMSO control at this site: 1-bp insertion 0.063, MH deletion 0.487, edited 0.17) GGGCTGGGTGCTAAAATGAGGAGCTCCAAGAAGACTGAGGTGAACCTGGAGGCCCCTGAGC | 0.507 | 0.46 | 0.441 | 0.483 | 0.495 | 0.495 | 0.458 | 0.548 | 0.432 | 0.439 | 0.414 | 0.462 | 0.476 | 0.474 | 0.468 | 0.0549 | 0.0615 | 0.0554 | 0.0485 | 0.0536
15.0 GCGCCTCCAATGACCCAGTGGGATCCTACTCCATAATGGGATCCTGGGGATTCCTCGCTCC | 0.426 | – | – | 0.39 | – | – | 0.289 | – | – | – | – | 0.299 | – | – | 0.339 | 0.254 | 0.168 | – | – | –
30.0 (DMSO control at this site: 1-bp insertion 0.074, MH deletion 0.67, edited 0.142) GAGCTGGCATGAGTATTTGTGCCACATGGCTCCCACATGGCTCCACATGCAAGTTTGAAAC | 0.684 | 0.599 | 0.335 | 0.69 | 0.586 | 0.67 | 0.607 | 0.644 | 0.635 | 0.638 | 0.628 | 0.697 | 0.745 | 0.6 | 0.57 | 0.0901 | 0.0675 | 0.059 | 0.036 | 0.0999
18.0 (DMSO control at this site: 1-bp insertion 0.114, MH deletion 0.789, edited 0.094) GCGCAAGTGCATAAGTTTTTCTTAAGGCGTGCCTTTAAGGCGTGCCTTTGTCGGTCCTGGA | 0.805 | 0.779 | 0.683 | 0.791 | 0.755 | 0.812 | 0.797 | 0.78 | 0.768 | 0.777 | 0.759 | 0.797 | 0.833 | 0.734 | 0.733 | 0.0913 | 0.0901 | 0.103 | 0.0252 | 0.109
44.0 (DMSO control at this site: 1-bp insertion 0.181, MH deletion 0.512, edited 0.123) ACACATACCTTCTTCGAGGCAGCCAGCATGATGAGACAGGTCTCCCACAAACACATCGTGT | 0.531 | 0.451 | 0.295 | 0.506 | 0.384 | 0.539 | 0.491 | 0.583 | 0.479 | 0.486 | 0.473 | 0.525 | 0.537 | 0.499 | 0.523 | 0.159 | 0.185 | 0.221 | 0.0636 | 0.21
8.0 GCATGCGTGTTTTGGGACAATGTAGTATACATTTGGGAGGCTCTCAGCTTTTCCCAATAAA | – | – | – | 0.0765 | – | – | 0.0826 | 0.127 | 0.0866 | – | 0.0098 | – | – | – | 0.00885 | 0.443 | 0.455 | 0.303 | – | –

Source: the supplement of paper PMC8387472
